PubChem BioAssay AID1159580 (chemical genetic matrix, 2015)
Several values for one entry are separate records, joined by “and”; a condition that tells them apart may be missing. Identical values can stand only once. Among all 5,500 compounds or so, about 2,000 (36%) were called active. Roughly 18% stayed inconclusive and do not appear here. No stated cut-off is given here; in the data, active means normalized growth mostly below about 0.91 (no sharp cut-off); inconclusive means no clear call, values can overlap the other calls; inactive means mostly above about 0.92. Some of the results follow.

Test: chemical genetic growth profiling, strain panel (AID 1159580);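 further: tested at 20 µM; growth read once vehicle control cultures reached saturation at 30 °C; 1 = growth at the plate median or of vehicle wells; lower values mean less growth of the strain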
Settings: S. cerevisiae deletion strains, growth OD

Measured: normalized growth

O=C1C=CC2=C3c4cc(O)c(O)cc4C[C@@]3(O)COC2=C1
inactive: locus YAL021C, strain ccr4, hits give low values 0.965 | locus YAL026C, strain drs2, hits give low values 0.973 | locus YAL030W, strain snc1, hits give low values 0.979 | locus YBL061C, strain skt5, hits give low values 0.992 | locus YBR009C, strain hhf1, hits give low values 0.984 | locus YBR021W, strain FUR4, hits give low values 1.01 | locus YBR023C, strain chs3, hits give low values 0.99 | locus YBR171W, strain sec66, hits give low values 0.988 | locus YBR229C, strain ROT2, hits give low values 0.998 | locus YBR231C, strain swc5, hits give low values 0.978 | locus YBR279W, strain paf1, hits give low values 0.985 | locus YCL011C, strain gbp2, hits give low values 0.975 | locus YCL016C, strain dcc1, hits give low values 0.95 | locus YCL029C, strain bik1, hits give low values 1 | locus YCL061C, strain MRC1, hits give low values 0.98 | locus YCL069W, strain vba3, hits give low values 0.981 | locus YCR088W, strain abp1, hits give low values 0.99 | locus YDL005C, strain med2, hits give low values 0.966 | locus YDL035C, strain GPR1, hits give low values 1.03 | locus YDL040C, strain nat1, hits give low values 0.97 | locus YDL074C, strain BRE1, hits give low values 1 | locus YDL101C, strain DUN1, hits give low values 0.981 | locus YDL134C, strain PPH21, hits give low values 0.998 | locus YDL185W, strain tfp1, hits give low values 0.985 | locus YDL192W, strain arf1, hits give low values 1.01 | locus YDR001C, strain nth1, hits give low values 0.978 | locus YDR069C, strain doa4, hits give low values 0.94 | locus YDR101C, strain arx1, hits give low values 1.05 | locus YDR137W, strain rgp1, hits give low values 1.01 | locus YDR150W, strain NUM1, hits give low values 1 | locus YDR159W, strain sac3, hits give low values 0.986 | locus YDR162C, strain NBP2, hits give low values 1.03 | locus YDR195W, strain ref2 0.939 | locus YDR297W, strain sur2, hits give low values 0.981 | locus YDR318W, strain mcm21, hits give low values 0.998 | locus YDR334W, strain swr1, hits give low values 0.967 | locus YDR335W, strain msn5, hits give low values 0.969 | locus YDR388W, hits give low values 1 | locus YDR392W, strain spt3, hits give low values 0.95 | locus YDR502C, strain sam2, hits give low values 0.999 | locus YEL003W, strain gim4, hits give low values 0.989 | locus YEL037C, strain rad23, hits give low values 0.981 | locus YEL061C, strain CIN8 (second series), hits give low values 0.975 | locus YER015W, strain faa2, hits give low values 0.982 | locus YER016W, strain bim1, hits give low values 0.976 | locus YER110C, hits give low values 0.986 | locus YER111C, strain swi4, hits give low values 0.98 | locus YER155C, strain BEM2 (second series), hits give low values 0.972 | locus YER155C, strain BEM2, hits give low values 1.02 | locus YER167W, strain BCK2, hits give low values 1.01 | locus YFR010W, strain ubp6, hits give low values 0.963 | locus YGL078C, strain dbp3, hits give low values 0.967 | locus YGL086W, strain mad1, hits give low values 1.01 | locus YGL167C, strain pmr1, hits give low values 0.964 | locus YGL173C, strain kem1, hits give low values 0.977 | locus YGL227W, strain vid30, hits give low values 0.989 | locus YGL240W, strain doc1, hits give low values 0.985 | locus YGL248W, strain PDE1, hits give low values 0.981 | locus YGL253W, strain hxk2, hits give low values 0.978 | locus YGR135W, strain pre9, hits give low values 0.954 | locus YGR252W, strain gcn5, hits give low values 0.939 | locus YHR013C, strain ard1, hits give low values 0.954 | locus YHR027C, strain rpn1, hits give low values 0.972 | locus YHR030C, strain SLT2, hits give low values 1.03 | locus YHR079C, strain IRE1 (second series), hits give low values 1 | locus YHR079C, strain IRE1, hits give low values 1.02 | locus YHR094C, strain hxt1, hits give low values 0.994 | locus YHR129C, strain ARP1, hits give low values 0.997 | locus YHR142W, strain chs7, hits give low values 0.963 | locus YHR200W, strain rpn10, hits give low values 0.991 | locus YIL066C, strain RNR3, hits give low values 1.01 | locus YIL073C, strain SPO22, hits give low values 0.996 | locus YIL125W, strain kgd1, hits give low values 0.994 | locus YIR030C, strain dcg1, hits give low values 0.999 | locus YJL092W, strain hpr5, hits give low values 0.991 | locus YJL095W, strain BCK1 (second series), hits give low values 0.975 | locus YJL095W, strain BCK1, hits give low values 0.979 and 1.04 | locus YJL115W, strain asf1, hits give low values 0.975 | locus YJL129C, strain trk1, hits give low values 1 | locus YJL134W, strain LCB3, hits give low values 1.01 | locus YJL154C, strain vps35, hits give low values 0.981 | locus YJL164C, strain tpk1, hits give low values 0.962 | locus YJL166W, strain qcr8, hits give low values 0.979 | locus YJL168C, strain set2, hits give low values 0.996 | locus YJL187C, strain SWE1 (second series), hits give low values 0.96 | locus YJL187C, strain SWE1, hits give low values 0.988 | locus YJR043C, strain POL32, hits give low values 1.03
